About 79,000 compounds went through this panel and 15% of them were active in at least one assay; those are over-represented in the sample as a whole. Unmarked numbers belong to inactive results. Activity calls are given as the source filed them. No stated cut-off is given here; in the data, active means growth inhibition above about 70%; inactive means the rest.

A short description of this assay: NCI Yeast Anticancer Drug Screen. Data for the mec2-1 strain (AID 157). To be noted: S. cerevisiae mec2-1 strain, active compounds read high. Here is the method:
Growth inhibition of yeast strains with defined genetic alterations is measured as a screen for potential anti-cancer activity. Selected strains with alterations in DNA damage repair or cell cycle control were exposed to compounds and growth inhibition was measured relative to vehicle treated controls. The strain used in this assay is mec2-1

The mark [1] stands for this setting: at 5.0 µM (retest, dose inferred, filed as 0.5).
The mark [2] stands for this setting: at 50.0 µM (retest, dose inferred, filed as 5.0).

As to `Cn1c(-c2ccc(/C=N\N3CCN(/N=C/c4ccc(-c5c[n+]6ccsc6n5C)cc4)CC3)cc2)c[n+]2ccsc12`, the growth inhibition reads like this: (at 1.2 µM) 50%; (at 3.7 µM) 51%; under setting [1], 14%; (at 11.0 µM) 57%; (at 33.0 µM) 41%; under setting [2], 53%. The growth inhibition reads like this: (at 50.0 µM) 30.4%; (at 100.0 µM) 82% (active).
Take `O=C1C(=C2CCCC2)CCC1CN1CCCCC1` (stereo not given): the growth inhibition runs as follows: (at 1.2 µM) -7%; (at 3.7 µM) -12%; under setting [1], 6%; (at 11.0 µM) 9%; (at 33.0 µM) 70% (active); under setting [2], 60%. The growth inhibition by setting is: (at 50.0 µM) 68.7%; (at 100.0 µM) 96% (active).
Consider `CCOP(=O)(OCC)/C(C#N)=C/c1cccc(Oc2ccccc2)c1`, for which the growth inhibition runs as follows: (at 1.2 µM) -8%; (at 3.7 µM) 1%; under setting [1], -7%; (at 11.0 µM) 45%; (at 33.0 µM) 97% (active); under setting [2], 98% (active). Also, the growth inhibition runs as follows: (at 50.0 µM) 93.5% (active); (at 100.0 µM) 98% (active).
Consider `Cc1ccnc2c(O)cccc12`, for which the growth inhibition was 31% (at 1.2 µM); 98% (active) (at 3.7 µM); -1% under setting [1]; 100% (active) (at 11.0 µM); 100% (active) (at 33.0 µM); 98% (active) under setting [2]. Besides, the growth inhibition was 97.3% (active) (at 50.0 µM) and 100% (active) (at 100.0 µM).
In the case of `CCOC(=O)/C(=C\c1cccc(C)c1)C(C)=O`, the growth inhibition is, setting by setting: (at 1.2 µM) 0%; (at 3.7 µM) 3%; under setting [1], -5%; (at 11.0 µM) 71% (active); (at 33.0 µM) 95% (active); under setting [2], 96% (active). Besides, the growth inhibition reads like this: (at 50.0 µM) 93.5% (active); (at 100.0 µM) 100% (active).
